Bioassay records: PubChem, The Scripps Research Institute Molecular Screening Center
PAFAH1B2 inh = PAFAH1B2 (human) inhibition. P68402. actives 1.2% (n = 340,000). recombinant PAFAH1B2, FP-rhodamine activity probe, fluorescence polarization. AID 492953. inhibition, % at 3.39 µM;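 active = inhibition above the mean of all tested compounds plus 3 SD, cut at about 24% in these data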;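 also: 0% = enzyme with DMSO and 100% = wells lacking PAFAH1B2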
Target sequence (P68402 whole entry, looked up): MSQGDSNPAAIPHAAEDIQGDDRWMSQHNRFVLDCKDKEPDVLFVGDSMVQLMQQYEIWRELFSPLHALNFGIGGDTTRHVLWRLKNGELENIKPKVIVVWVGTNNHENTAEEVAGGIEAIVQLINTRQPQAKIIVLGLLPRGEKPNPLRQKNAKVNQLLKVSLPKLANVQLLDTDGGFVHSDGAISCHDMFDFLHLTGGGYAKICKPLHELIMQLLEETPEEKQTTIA
rCAG binder = r(CAG) repeat RNA binding; inhibition, % at 3 µM; actives 1.3% (n = 370,000); TO-PRO-1 dye displacement fluorescence;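 active = inhibition above the plate cutoff, the mean of all test compounds on that plate plus 3 SD, cut at about 35% in these data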;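 also: 0% = DMSO alone and 100% = 100 µM mitoxantrone as full dye displacement; higher means more dye released from RNA so lower well fluorescence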
EBNA-1 inh = blocks EBNA-1 binding to DNA. EBNA-1 DNA binding, fluorescence polarization. inhibition, % at 14.8 µM. actives 0.34% (n = 300,000). AID 1950; in the data active = inhibition above about 28%
PAFAH1B3 FP inh = blocks human PAF acetylhydrolase 1B catalytic subunit 3; actives 0.28% (n = 340,000); AID 492972; recombinant PAFAH1B3, FP-rhodamine probe, fluorescence polarization; inhibition, % at 3.39 µM;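 active = inhibition above the screen-wide average of all tested compounds plus 3 SD, cut at about 25% in these data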;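 also: 0% = enzyme with DMSO only and 100% = wells lacking PAFAH1B3 protein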
ZTA counter = counter-screen for EBNA-1 inhibitors: inhibitors of Epstein-Barr virus ZTA. P03206. ZTA-DNA binding, fluorescence polarization. inhibition, % at 11 µM. actives 0.15% (n = 320,000). AID 2234; in the data active = inhibition above about 33%
Target sequence (P03206 whole entry, looked up): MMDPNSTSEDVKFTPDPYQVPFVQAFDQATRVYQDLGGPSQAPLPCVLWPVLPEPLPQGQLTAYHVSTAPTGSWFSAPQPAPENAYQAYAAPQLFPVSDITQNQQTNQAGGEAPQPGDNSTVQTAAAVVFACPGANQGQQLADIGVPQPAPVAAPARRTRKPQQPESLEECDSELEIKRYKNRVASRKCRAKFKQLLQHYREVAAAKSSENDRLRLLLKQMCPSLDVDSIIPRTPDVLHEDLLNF
PAFAH2 inh = PAFAH2 (human) inhibition | AID 492956 | actives 0.99% (n = 340,000) | recombinant PAFAH2, FP-rhodamine activity probe, fluorescence polarization | Q99487 | inhibition, % at 3.39 µM;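 active = inhibition above the mean over all tested compounds plus 3 SD, cut at about 30% in these data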;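 also: inhibitors block probe labeling of enzyme so polarization drops; 0% = enzyme with DMSO and 100% = wells lacking PAFAH2 protein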
rCAG binder conf = r(CAG) RNA repeat binding, confirmation | shares compounds with rCAG binder | TO-PRO-1 dye displacement fluorescence | inhibition, % at 3 µM | actives 70% (n = 4,300) | AID 652065;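 active = inhibition above a per-plate cutoff, the mean inhibition of sample wells plus 3 SD, cut at about 35% in these data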;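 also: loss of TO-PRO-1 fluorescence as compound displaces dye from 1x1 AA loop RNA; 0% = DMSO only wells and 100% = 100 µM mitoxantrone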
dCAG dye counter = disrupts DNA CAG TO-PRO-1 complex, flagging rCAG hits | shares compounds with rCAG binder | d(CAG) DNA oligo TO-PRO-1 dye displacement, fluorescence | inhibition, % at 3 µM | actives 94% (n = 4,300);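 active = inhibition above its plate's cutoff, the mean test-well inhibition plus 3 SD, cut at about 4.8% in these data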;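 also: 0% = DNA dye mix with DMSO and 100% = 100 µM mitoxantrone; hits displace the dye from DNA and so lower well fluorescence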
The depositor's hits bear a star; . = not tested or not shown. Sampled rows, rich in hits. Any-hit rate of the full collection: about 2.9%.

SMILES	PAFAH1B2 inh	rCAG binder	EBNA-1 inh	PAFAH1B3 FP inh	ZTA counter	PAFAH2 inh	rCAG binder conf	dCAG dye counter
Cc1c(C)c2c(OCC(=O)N[C@@H](Cc3ccccc3)C(=O)O)cc3c(c2oc1=O)CCC(C)(C)O3	96*	45*	-3	14	15	82*	48*	13*
COc1cccc([C@@H]2CC=C(C(=O)O)[C@H](c3cccc(Cl)c3)N2S(=O)(=O)c2ccc(C)cc2)c1	21	62*	6	-4	-8	1	63*	26*
Cc1ccc(NC(=S)NNC(=O)CSc2nc3ccccc3c(=O)n2-c2ccc(Cl)cc2)cc1	.	57*	.	.	.	.	47*	22*
COC(=O)c1c(NC(=O)CCC(=O)O)sc(Cc2ccccc2)c1C	5	33	3	10	15	4	.	.
CCn1c(SCC(=O)Nc2ccc(S(=O)(=O)Nc3cc(C)nc(C)n3)cc2)nc2sc(C)c(C)c2c1=O	.	53*	.	.	.	.	34	11*
CN=C(Nc1ccc2c(c1)OCO2)SC1CC(=O)N(c2ccccc2)C1=O (stereo not drawn)	2	-1	-2	-2	-16	-3	.	.
O=C(CN1CCN(S(=O)(=O)c2ccc(Br)cc2)CC1)N/N=C/c1cccs1	24	3	-2	-2	-4	5	.	.
Cc1ccc(-c2nc3ccc(Cl)cn3c2Cc2ccccc2C(F)(F)F)cc1	.	42*	.	.	.	.	34	6.8*
C(#CC1=CCCCC1)CNCC1CC1	.	1	.	.	.	.	.	.
O=S(=O)(/N=C(/Nc1nc2ccccc2s1)c1ccccc1)c1ccc(F)cc1	7	38*	.	4	.	13	31	6.6*
Cc1ccc(C)c(OC(C)C(=O)Nc2ccc(S(=O)(=O)Nc3nccs3)cc2)c1 (stereo not drawn)	-4	55*	0	7	-7	-6	48*	18*
COc1ccccc1NC(=O)C(=O)NNS(=O)(=O)c1ccc2ccccc2c1	34*	38*	3	11	1	-1	28	6.1*
O=C(COC(=O)c1cc(Cl)cc(Cl)c1)NCc1ccco1	2	5	.	4	.	5	.	.
CCCc1c(-c2ccc(F)cc2F)ncn1Cc1cccc(-c2ccccc2)c1	.	5	.	.	.	.	.	.
Nc1c(C(=O)Nc2ccc(F)cc2)sc2nc(-c3ccco3)ccc12	6	35*	5	18	19	14	55*	26*
CC(NC(=O)COC(=O)c1ccc([N+](=O)[O-])s1)c1ccccc1 (stereo not drawn)	9	0	11	16	-12	7	.	.
CC(/C=N/NC(=O)CSc1nnc(SCc2ccc(C)cc2)s1)=C\c1ccco1	.	11	.	.	.	.	.	.
CCOc1ccc(CCNC(=O)COC(=O)/C=C/c2ccc(C)o2)cc1OCC	-2	-7	-12	-2	5	4	.	.
CNC(=O)C[C@H]1CC[C@H]2[C@@H](COc3ccc(NC(=O)Nc4ccccc4)cc3C(=O)N2C)O1	.	3	.	.	.	.	.	.
O=C(O)c1ccc(/C=N/NC(=O)c2ccc(CN3c4cccc5cccc(c45)S3(=O)=O)cc2)cc1	-10	67*	2	-16	-3	-34	68*	31*
COc1ccc(NC(=O)C(c2ccccc2)n2c(=O)c(-c3cc4ccccc4[nH]3)nc3ccccc32)cc1 (stereo not drawn)	.	19	.	.	.	.	.	.
O=[N+]([O-])c1ccc(S(=O)(=O)Nc2nc(-c3ccccc3)cs2)cc1	1	66*	16	-2	10	16	41*	11*
COC(=O)[C@]12C=CCN1[C@H](c1ccc(C(F)(F)F)cc1)c1c(c3ccccc3n1S(=O)(=O)c1ccc(C)cc1)C2	.	20	.	.	.	.	.	.
O=C(CCc1nc(-c2ccccc2F)no1)NCCc1c[nH]c2ccccc12	.	3	.	.	.	.	.	.
CCOC(=O)c1ccc(NC(=O)CC2S/C(=N/N=C/c3c[nH]c4ccccc34)NC2=O)cc1 (stereo not drawn)	2	78*	21	6	-17	-5	85*	47*
SMILES	PAFAH1B2 inh	rCAG binder	EBNA-1 inh	PAFAH1B3 FP inh	ZTA counter	PAFAH2 inh	rCAG binder conf	dCAG dye counter
Cc1ccc(NC(=O)CC(=O)c2ccc([N+](=O)[O-])cc2)cc1S(=O)(=O)Nc1cccc(Cl)c1	27*	50*	-8	24	-24	19	64*	25*
O=C(NCCc1c[nH]c2ccccc12)OCc1cn(Cc2cccc(Cl)c2)nn1	.	4	.	.	.	.	.	.
O=[N+]([O-])c1ccc(Nc2ccccc2)c2nonc12	6	5	9	14	9	-2	.	.
Cc1cc(N2CCN(Cc3ccc4c(c3)OCO4)CC2)n2nc(C)nc2n1	.	0	.	.	.	.	.	.
CCSc1nsc(NC(=O)Nc2cccc(OC)c2)n1	3	58*	-4	9	-7	-7	20	16*
CC(C)C(N)c1csc(NC(=O)Nc2cccc(Cl)c2)n1 (stereo not drawn)	.	44*	.	.	.	.	51*	8.4*
CCOC(=O)c1csc(NC(=O)COc2ccc(Cl)cc2Cl)n1	7	0	-10	3	8	21	.	.
O=C(COc1cc2oc(=O)cc(-c3ccccc3)c2cc1Cl)NC(Cc1c[nH]c2ccc(O)cc12)C(=O)O (stereo not drawn)	9	42*	-3	12	9	0	62*	24*
COC(=O)[C@H](CC(C)C)NC(=O)NCCCc1ccccc1	6	48*	-1	-1	13	5	1	-2
COc1ccccc1/C=N/NC(=O)c1ccccc1NS(=O)(=O)c1ccc(C)cc1	7	39*	8	9	14	5	45*	14*
Cc1onc(-c2ccccc2)c1C(=O)Nc1sc2c(c1C#N)CCC(C)C2 (stereo not drawn)	5	5	-14	1	-2	-3	.	.
COc1cccc(-c2nn(-c3ccccc3)cc2/C=C(/NC(=O)c2ccccc2)C(=O)O)c1	7	38*	-13	2	-11	13	38*	9.2*
CN(C)/C=C1\C(=O)ON=C1c1ccccc1	3	7	-7	-7	13	-4	.	.
COc1ccc(C(=O)Oc2coc(CSc3nnc(NC(=O)c4cccs4)s3)cc2=O)cc1	-2	35*	14	5	2	-3	52*	16*
CCOC(=O)C(CNc1ccc(O)cc1)NC(=O)c1ccccc1 (stereo not drawn)	.	15	.	.	.	.	.	.
